Most compounds without a hit are left out; they make up all but 2% or so of the library.
ADAM10 inh: human ADAM10 inhibitors, primary screen, biochemical, QFRET, HTS; Disintegrin and metalloproteinase domain-containing protein 10 (Homo sapiens), O14672; AID 720582, 2013; inhibition, % at 7 µM; hit rate 0.62% among 370,000; recombinant ADAM10, EDANS/DABCYL FRET peptide cleavage, 3 h;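 active = inhibition above a per-campaign cutoff equal to the mean of compounds falling between control-based bounds plus 3 SD, cut at about 20% in these data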;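 note: 0% = DMSO wells while the 100% control is not disclosed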
GC-B act: human GC-B receptor activators, primary screen, HEK293 GC-B cells, cGMP TR-FRET, EC30 CNP. activation, % at 10 µM. hit rate 0.11% among 370,000. 0% at EC30 CNP, 100% saturating CNP;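 active = activation at 10 µM reaching about 35% in either raw or pattern-adjusted values, limit read from the data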
NPR1 activator: GC-A stimulated cGMP production enhancers – HEK293 GC-A cells, cGMP TR-FRET, EC30 ANP, primary screen; Atrial natriuretic peptide receptor 1 (Homo sapiens), P16066; 0% at EC30 ANP, 100% saturating ANP; activation, % at 10 µM; hit rate 0.14% among 370,000; AID 1671463, 2021; in the data active = activation above about 40%
Target sequence (P16066 whole entry, looked up): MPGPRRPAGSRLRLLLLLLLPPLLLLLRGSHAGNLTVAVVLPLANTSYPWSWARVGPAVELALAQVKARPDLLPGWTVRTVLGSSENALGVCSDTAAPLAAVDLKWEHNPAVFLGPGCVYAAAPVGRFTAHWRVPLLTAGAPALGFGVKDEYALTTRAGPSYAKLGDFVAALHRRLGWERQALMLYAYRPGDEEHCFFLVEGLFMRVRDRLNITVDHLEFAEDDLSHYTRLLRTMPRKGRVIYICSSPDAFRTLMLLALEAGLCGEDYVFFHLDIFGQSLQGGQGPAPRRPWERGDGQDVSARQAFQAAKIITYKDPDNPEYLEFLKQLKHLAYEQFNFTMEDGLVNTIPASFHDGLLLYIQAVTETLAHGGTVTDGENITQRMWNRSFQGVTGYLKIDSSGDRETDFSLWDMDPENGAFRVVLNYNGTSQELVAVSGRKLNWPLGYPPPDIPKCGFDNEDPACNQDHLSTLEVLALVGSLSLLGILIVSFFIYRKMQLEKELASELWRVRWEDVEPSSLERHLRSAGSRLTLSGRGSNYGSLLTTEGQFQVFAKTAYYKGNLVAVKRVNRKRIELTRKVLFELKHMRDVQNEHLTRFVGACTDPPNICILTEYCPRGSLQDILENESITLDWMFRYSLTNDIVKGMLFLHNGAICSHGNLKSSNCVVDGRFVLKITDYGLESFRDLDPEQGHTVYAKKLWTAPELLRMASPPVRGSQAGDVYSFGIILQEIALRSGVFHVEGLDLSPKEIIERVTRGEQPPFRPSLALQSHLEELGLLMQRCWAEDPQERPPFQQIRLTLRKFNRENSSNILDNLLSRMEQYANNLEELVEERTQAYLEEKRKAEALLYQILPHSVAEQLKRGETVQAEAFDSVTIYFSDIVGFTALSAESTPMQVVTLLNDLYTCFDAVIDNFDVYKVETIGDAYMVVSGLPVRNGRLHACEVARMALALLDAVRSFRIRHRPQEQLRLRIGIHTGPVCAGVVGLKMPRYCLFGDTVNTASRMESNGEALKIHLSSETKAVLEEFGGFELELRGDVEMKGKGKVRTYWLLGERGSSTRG
ADAM17 inh: ADAM17 inhibitors, primary screen, biochemical, QFRET. recombinant ADAM17, EDANS/DABCYL FRET peptide cleavage. hit rate 0.83% among 370,000. AID 720648, 2013. inhibition, % at 6.95 µM;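 active = inhibition above the mean of compounds lying between control limits plus 3 SD, set per campaign, cut at about 8.5% in these data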;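 note: 0% = DMSO-only wells as the low control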
FAS TE block: FAS thioesterase domain inhibitors, primary screen, biochemical, fluorescence intensity, uHTS; AID 602261, 2012; recombinant FAS-TE, OMFH fluorogenic substrate, fluorescence endpoint; inhibition, % at 15 µM; hit rate 0.67% among 360,000;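 active = compounds whose normalised, plate-corrected inhibition of enzyme fluorescence in the single-dose primary screen is 50% or more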;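 note: 0% = DMSO with enzyme and 100% = substrate without enzyme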
FAS-TE conf: FAS thioesterase domain inhibitors, confirmation, biochemical, fluorescence intensity, single concentration; shares compounds with FAS TE block; recombinant FAS-TE, OMFH fluorogenic substrate; inhibition, % at 15 µM; hit rate 45% among 2,300; AID 624325, 2012;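 active = compounds inhibiting the enzyme by at least 50% at 15 µM in any one of the replicates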;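 note: 0% = enzyme with DMSO only and 100% = wells lacking enzyme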
ADAM10 confirm: human ADAM10 inhibitors, confirmation, biochemical, QFRET, triplicate | shares compounds with ADAM10 inh | ADAM10 QFRET peptide cleavage, EDANS fluorescence | inhibition, % at 6.95 µM | hit rate 1% among 2,100 | AID 743208, 2013;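 active = inhibition above about 20% chosen separately for each screening run, limit read from the data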;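 note: 0% = DMSO wells and 100% = marimastat wells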
ADAM17 ctr: ADAM17 inhibitors, counter-screen for ADAM10 exosite inhibitor project, biochemical, QFRET, high throughput; shares compounds with ADAM10 inh; ADAM17 QFRET peptide cleavage, EDANS fluorescence; inhibition, % at 6.95 µM; hit rate 0.5% among 2,100;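 active = mean triplicate inhibition above the solvent-only control wells' mean plus 3 SD, cut at about 12% in these data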;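 note: 0% = DMSO wells and 100% = marimastat wells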
ADAM10 counter: ADAM10 inhibitors, counter-screen for ADAM17 exosite inhibitor project, biochemical, FRET, human ADAM10 | hit rate 47% among 2,900 | inhibition, % at 6.95 µM | shares compounds with ADAM17 inh | recombinant ADAM10, EDANS/DABCYL FRET peptide cleavage, 3 h | AID 743256, 2014;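 active = mean inhibition over the triplicate runs exceeds the activity threshold set in the earlier primary screen, cut at about 20% in these data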;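 note: 0% = DMSO wells and 100% = marimastat wells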
ADAM17 confirm: ADAM17 inhibitors, hit retest, confirmation, biochemical, QFRET peptide cleavage | shares compounds with ADAM17 inh | recombinant ADAM17, EDANS/DABCYL QFRET peptide cleavage | inhibition, % at 6.95 µM | hit rate 65% among 2,900 | AID 743257, 2014;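 active = mean inhibition across replicates above the hit cutoff set in the primary screen, cut at about 8.5% in these data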;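 note: 0% = DMSO wells and 100% = marimastat wells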
* hit, by the source's call; nt = no result shown.

SMILES | ADAM10 inh | GC-B act | NPR1 activator | ADAM17 inh | FAS TE block | FAS-TE conf | ADAM10 confirm | ADAM17 ctr | ADAM10 counter | ADAM17 confirm
COc1ccc2c(c1)N[C@@](CCNC=O)(c1[nH]c3ccccc3c1CCNC=O)C2=O | -18 | -10 | -4 | -7 | nt | nt | nt | nt | nt | nt
O=C(NCCc1ccccc1)OCc1cn(Cc2ccc(C(F)(F)F)cc2)nn1 | 1 | 4 | 1 | 0 | nt | nt | nt | nt | nt | nt
Cc1ccc(-c2csc(NC(=O)COc3ccc(N(C)S(=O)(=O)c4ccc(C)cc4)cc3)n2)cc1 | 0 | 4 | 2 | -1 | 27 | nt | nt | nt | nt | nt
CC(C)(C)c1ccc(OCCC(=O)OCC(=O)N2c3ccccc3NC(=O)C2(C)C)cc1 | 5 | 7 | 4 | 11* | 56* | 66* | nt | nt | 39* | 16*
C[C@H](NC(=O)c1nc[nH]c1C(=O)N[C@@H](CCCCNC(=O)OC(C)(C)C)C(=O)OC(C)(C)C)C(=O)OCc1ccccc1 | 29* | 6 | 1 | 15* | 87* | 74* | 6 | 1 | 42* | 23*
CCCc1cc2c(OC)ccc(O)c2c(=O)n1C | -8 | -5 | 2 | -1 | nt | nt | nt | nt | nt | nt
CC[C@@]12C(=O)N(c3cccc(Br)c3)C(=O)N1[C@H](c1ccc(F)cc1)[C@@H]1C(=O)N(C3CCCCC3)C(=O)[C@@H]12 | 26* | -10 | -7 | 11* | 52* | 24 | 7 | 2 | 20* | 14*
Fc1c(-c2ccc3ncnc(NCc4cccs4)c3c2)ccc2c1OCO2 | -48 | 19 | 26 | -22 | nt | nt | nt | nt | nt | nt
CC(C)(C)OC(=O)NCCCC[C@H](NC(=O)c1nc[nH]c1C(=O)NCC(=O)OCc1ccccc1)C(=O)OC(C)(C)C | 24* | 4 | -1 | 11* | 90* | 96* | 2 | 0 | 25* | 18*
Cc1ccccc1-n1c(SCC(=O)N/N=C/C=C/c2ccccc2[N+](=O)[O-])nc2ccccc2c1=O | 23* | 1 | 0 | 10.0* | 79* | 27 | 5 | 1 | 18 | 12*
COc1ccc2c(c1)c(CC(=O)Nc1ccc(C(C)=O)cc1)c(C)n2C(=O)c1ccc(Cl)cc1 | 24* | 1 | 0 | 12* | 54* | 30 | 15 | 5 | 30* | 18*
COc1ccc(-c2csc(NC(=O)COc3ccc(N(C)S(=O)(=O)c4ccc(C)cc4)cc3)n2)cc1 | 11 | -3 | -2 | 9.9* | 53* | 15 | nt | nt | 12 | 9
CC(C)(C)OC(=O)NCCCCCNC(=O)c1nc[nH]c1C(=O)NCC(=O)OCc1ccccc1 | 14 | 8 | 4 | 5 | 29 | nt | nt | nt | nt | nt
CC(CCc1ccccc1)NC(=O)COC(=O)c1cc(NS(=O)(=O)c2ccc(Cl)c([N+](=O)[O-])c2)ccc1O (centres undefined) | 17 | -2 | 2 | 8.7* | 55* | 62* | nt | nt | 31* | 19*

Assay outcomes (PubChem BioAssay)
